In all, about 1,400 compounds went through this assay and about 970 (69%) were called active. Not shown: some 5% with an inconclusive outcome. No stated cut-off is given here; in the data, active means inhibition above about 45%; inconclusive means no clear call, values can overlap the other calls; inactive means below that. So high a share suggests a set chosen from earlier hits. These entries were drawn from the full list.
These compounds were tested against Ubiquitin-conjugating enzyme E2 N (Homo sapiens) (UniProt P61088) (assay: UBC13 polyubiquitination inhibitors, single-point retest, confirmation, biochemical, TR-FRET, single concentration (AID 488859)). Conditions: at 10 µM, hits give high values.
Ubiquitin-conjugating enzyme E2 N (Homo sapiens), sequence (P61088 whole entry, looked up): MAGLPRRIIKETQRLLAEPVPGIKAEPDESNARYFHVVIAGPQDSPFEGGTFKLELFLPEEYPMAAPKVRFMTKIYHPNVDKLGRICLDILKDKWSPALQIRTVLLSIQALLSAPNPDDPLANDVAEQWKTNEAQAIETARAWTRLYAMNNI

| SMILES | inhibition |
| --- | --- |
| CNCC(O)c1cc(F)c(OCc2ccccc2)c(OCc2ccccc2)c1F (stereo unspecified) | 50.4% (active) |

From PubChem BioAssay AID488859 (Sanford-Burnham Center for Chemical Genomics, 2010)
